Experimental findings from PubChem BioAssay (NCI) are described below.

The panel holds about 83,000 compounds, 20% with a hit somewhere; the sample as a whole holds those more often.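 Testing used 96-well plates and a 48-hour single-concentration exposure. Example: -40 means 40% of the starting cells died.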 Values without a mark were called inactive. Active and inactive are the calls of the source. Rule for the calls: active = growth percent below 10; inactive = the rest.

In the test the test system is HL-60(TB) leukemia. In words: NCI-60 one-dose screen, 48 h (100 = growth as untreated, 0 = no growth, -100 = all killed). The following applies: 10 µM unless noted.
Turning to `O=Nc1ccc2ccccc2c1O`, the growth is 74.3%. `Nc1ccccc1SC1CC(=O)N(c2ccc(Cl)c(Cl)c2)C1=O` (stereo not given): the growth was 139%.

As to `CCOC(=O)c1c(C)oc2ncnc(Nc3ccc(C(=O)NCCc4ccccc4)cc3)c12`, the growth is 87.7%. The same measure for `O=C(N/N=C\c1ccccc1S(=O)(=O)O)N/N=C/c1ccccc1S(=O)(=O)O`: 91.7%; for `CCn1cc(C2=C(c3cn(C)c4ncccc34)C(=O)NC2=O)c2cccnc21`: 89.8%; for `COc1cnc2c(c1)C(=O)c1c-2n(CCCN2CCC(O)CC2)c(=O)c2cc(Cl)ccc12`: -35.9% (active). The same measure for `CN(CCCNC(=O)CCOCCOCCOCCNC(=O)Cc1ccc2ccc3cccc4ccc1c2c34)CCCNc1cc(-c2ccc3ccccc3c2)nc2ccccc12`: -77.6% (active); for `O=C(/C=C\c1cccc([N+](=O)[O-])c1)c1ccccc1`: -43.8% (active); for `CC(C)C(=O)c1ccc(Cl)s1`: 99.9%. The same measure for `C=C(C)[C@@H]1CC[C@]2(C)[C@H](CC=C3[C@@H]4CC(C)(C)CC[C@]4(C=O)CC[C@]32C)[C@@]1(C)CCCN`: -3.43% (active); for `NC(=O)c1c(NC(=O)c2ccc(C(F)(F)F)cc2Cl)sc2c1CCC(=O)C2`: -12.9% (active); for `CCC1CCc2nc3sc(C(=O)Nc4cccc(F)c4)c(N)c3cc2C1` (stereo not given): 23%.

Turning to `CNc1ccc(CSc2ccc(Cl)cc2)cc1`, the growth is 5.59% (active). As for `CCCCCCCCCCCCCCCCCC[n+]1ccc2c(C)c3c(c(C)c2c1)c1cc(O)ccc1n3CC`, the growth is 30.2%. Under `Cc1cc(C)c(CCc2cc(C)c(C)cc2C)cc1C` stands 99.9%. The same measure for `C/C=C(\C)C(=O)N[C@H]1[C@@H](OC(C)=O)C[C@]2(C)C3CC[C@@]4(C)C(CC[C@@H]4C(C)N(C)C)C3CCC2[C@H]1O` (stereo not given in full): 70.5%; for `CCN(CC)C(=O)c1cccnc1`: 93.8%.

`COc1cc(-c2nn(-c3ccc(Br)cc3)cc2C(=O)O)ccc1O`: the growth is 82.8%.

As to `Cn1c(NCCc2ccc(O)c(O)c2)nc2c1c(=O)n(Cc1ccc(Cl)c(Cl)c1)c(=O)n2C`, the growth is 14.8%. Under `COc1ccc(Nc2cnc3cc(NS(=O)(=O)c4ccc(C)cc4)ccc3n2)cc1` stands 70%; under `Cc1ccc(-c2nc(/C=C3/C(=O)N(C)c4ccc(F)cc43)c3ccccn23)cc1`, 102%; under `COC1=CC(c2ccc[nH]2)=N/C1=C\c1[nH]c(C)c(C(=O)CCC(=O)Oc2ccc3c(c2)CCC2C3CC[C@]3(C)C(=O)CC[C@@H]23)c1C` (stereo not given in full), 79.8%. Under `CCOc1cc(/C=N\NC(=O)N/N=C/c2ccc(O)c(OCC)c2)ccc1O` stands -22.2% (active); under `O=C1Nc2c(C(=O)O)cccc2/C1=N/c1n[nH]c(=S)s1`, 79.7%; under `Cc1cc(C(=O)Nc2cc(Oc3ccc4nc(NC(=O)C5CC5)cn4n3)ccc2C)n(C)n1`, 7.21% (active).
